PubChem BioAssay
Measured potencies and affinities stand elsewhere. Records with an inconclusive call do not appear. Calls of active or inactive are those of the source. Unless noted, the rule behind the calls is not given here.

Columns and labels:
[1] = RMG-1 ovarian cancer cell viability loss – cherry-pick, dose response (AID 687029;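 active = signal drop whose fitted half-maximal concentration is at most twice the top valid dose, in every test run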;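 note: cells exposed to compound for 96 hours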); details: RMG-1 viability, CellTiterGlo ATP luminescence, 96 h; series mostly up to 35 µM
[2] = CMV-driven luciferase expression suppression in HEK293 – cell-based, luminescence, dry powder, counter-screen for Pax8 inhibitor project, dose response (AID 743020;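 active = signal-lowering compounds whose fitted half-maximal concentration is at or below twice the top tested dose in every run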;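 note: HEK293 cells stably expressing the CMV luciferase reporter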); details: HEK293 CMV-luciferase reporter, SteadyGlo luminescence, 24 h; series mostly up to 35 µM
[3] = general cell-killing toxicity readout – plate reader, dry powder samples, cytotoxicity control for PAX8 inhibitor project, dose response (AID 743021); details: cell line, non-specific cytotoxicity counter-screen; series mostly up to 35 µM
[4] = IGROV1 cell killing – plate reader, dry powder samples, PAX8 inhibitor project, dose response (AID 743043); details: IGROV1 ovarian cancer cell cytotoxicity; series mostly up to 35 µM;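 note: more negative means fewer viable cells or more cytotoxicity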
[5] = toxicity toward immortalized ovarian surface epithelium – cell-based, plate reader, dry powder samples, cytotoxicity control for PAX8 inhibitor project, dose response (AID 743045); details: IOSE-T80 ovarian epithelial cells; series mostly up to 35 µM;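 note: 0% = neutral control median and -100% = positive control median; more negative values mean more cell killing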
[6] = A2780 cell killing – plate reader, dry powder samples, cytotoxicity control, dose response (AID 743046); details: A2780 ovarian cancer cytotoxicity; series mostly up to 35 µM;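 note: 0% = neutral control wells and -100% = cytotoxic reference compound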
[7] = OVCAR-3 cell viability loss – plate reader, dry powder samples, PAX8 inhibitor project, dose response (AID 743044); details: NIH:OVCAR-3 ovarian cancer cell viability; max activity: at 35 µM, stronger effect = lower value unless noted; series mostly up to 50 µM
[8] = OVCAR8 cell viability loss – plate reader, dry powder samples, PAX8 project, dose response (AID 743197); details: series mostly up to 35 µM

Measured: max activity

Cc1ccccc1S(=O)(=O)N1CC[C@@H]2[C@H](CO)Nc3ccc(-c4cccc(F)c4)cc3[C@@H]21
inactive: [1] | [2] | [3] | [4] | [5]

Cc1noc(C)c1S(=O)(=O)Nc1ccc2c(c1)C(=O)N([C@H](C)CO)C[C@H](C)[C@@H](CN(C)C(=O)Nc1ccc(C(F)(F)F)cc1)OCCCC[C@H](C)O2
inactive: [1] | [2] | [3] | [4] | [5] | [6]

Cc1ccc(S(=O)(=O)Nc2ccc3c(c2)CC(=O)N([C@@H](C)CO)C[C@H](C)[C@@H](CN(C)C(=O)Nc2ccc(C(F)(F)F)cc2)O3)cc1
inactive: [1] | [2] | [4] | [7] 7.6% [at 2.1 µM, stronger effect = lower value] | [5] | [6] | [8]

COc1cccc(S(=O)(=O)N2C[C@@H]3N[C@H](C2)C3c2ccc(/C=C/c3ccccc3)cc2)c1 (some centres not stated)
inactive: [1] | [2] | [6]

C[C@H](CO)N1C[C@H](C)[C@@H](CN(C)Cc2ccc(Cl)c(Cl)c2)Oc2ccc(NS(=O)(=O)c3ccccc3)cc2CC1=O
inactive: [1] | [2] | [3] | [4] | [5] | [6]

CC(C)CC#Cc1ccc2c(c1)O[C@H](CN(C)Cc1ccc(C(=O)O)cc1)[C@@H](C)CN([C@H](C)CO)S2(=O)=O
inactive: [1] | [2] | [4] | [5] | [6] | [8]

C[C@@H]1CN([C@H](C)CO)C(=O)c2cc(NC(=O)Nc3ccccc3)ccc2O[C@@H](C)CCCCO[C@@H]1CN(C)Cc1ccc(C(F)(F)F)cc1
inactive: [1] | [2] | [3] | [5] | [6]

COc1ccccc1C#Cc1ccc2c(c1)O[C@H](CN(C)Cc1cccnc1)[C@H](C)CN([C@@H](C)CO)S2(=O)=O
inactive: [1] | [2] | [3] | [4] | [5] | [6]

O=C1/C(=C/c2ccccc2F)SC(=S)N1CC(=O)N1CCCCC1c1cccnc1 (configuration not stated)
inactive: [1] | [2] | [3] | [4] | [6]

C[C@@H]1CN([C@H](C)CO)C(=O)c2cc(NC(=O)NC3CCCCC3)ccc2O[C@@H](C)CCCCO[C@H]1CN(C)Cc1ccc(C(F)(F)F)cc1
inactive: [1] | [2] | [3] | [5]

CO[C@@H]1CN(C)C(=O)c2cc(NC(=O)c3ccc(-c4ccccc4)cc3)ccc2OC[C@H](C)NC[C@H]1C
inactive: [1] | [2] | [4] | [5] | [8]

O=S(=O)(c1ccccc1F)N1CC[C@@H]2[C@H]1c1cc(-c3cccc(F)c3)ccc1N[C@@H]2CO
inactive: [1] | [2] | [5] | [6]
